# The list is not random: actives were taken first. Their share in the collection is about 1.8%.
# GALR2 blocker: GALR2 antagonists in receptor-expressing cells, primary screen | Galanin receptor type 2 (Homo sapiens), O43603 | AID 828, 2007 | inhibition, % at 4 µM | antagonist mode | hit rate 0.39% among 140,000;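 note: cells stimulated with galanin 1-16 at roughly its EC80; 0% = agonist challenge control and 100% = basal control without agonist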
# Target sequence (O43603 whole entry, looked up): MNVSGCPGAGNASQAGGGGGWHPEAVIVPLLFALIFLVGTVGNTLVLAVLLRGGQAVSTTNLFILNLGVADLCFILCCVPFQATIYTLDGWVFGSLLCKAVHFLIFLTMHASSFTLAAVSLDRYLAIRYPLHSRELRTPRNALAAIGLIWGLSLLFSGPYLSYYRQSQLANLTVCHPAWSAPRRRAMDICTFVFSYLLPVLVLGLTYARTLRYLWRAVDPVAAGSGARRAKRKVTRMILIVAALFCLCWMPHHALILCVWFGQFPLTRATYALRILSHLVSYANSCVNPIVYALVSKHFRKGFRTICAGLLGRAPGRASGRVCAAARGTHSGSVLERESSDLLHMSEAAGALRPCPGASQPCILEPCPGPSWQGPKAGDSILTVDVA
# MRP-1 activ: H69AR viability gain despite doxorubicin, primary screen, MRP-1 activator project, H69AR cells, CellTiter-Glo; hit rate 0.61% among 140,000; viability increase, % at 10 µM; viability rescue; AID 799, 2007;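 active = viability gain under doxorubicin at or above a set limit, the compound median plus 3 SD, cut at about 4.7% in these data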;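 note: MRP-1 overexpressing cells given doxorubicin 25 µM after compound pretreatment; 18-22 h compound pretreatment then 72 h with doxorubicin before readout; 0% = doxorubicin-only wells and 100% = vehicle-treated cells without doxorubicin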
# MRP reversal: reversal of MRP1-mediated doxorubicin resistance, primary screen, H69AR cells, doxorubicin co-treatment | H69AR cells + 2 uM doxorubicin, CellTiter-Glo, 72 h | AID 602, 2007 | differential viability (reversal), % at 10 µM | hit rate 0.04% among 85,000;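 active = viability drop by adding the cancer drug above about 55%, with treated viability meeting a 40% cutoff, limit read from the data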;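 note: viability without doxorubicin minus viability with 2 µM doxorubicin for each compound; larger differential means the compound sensitizes cells more to doxorubicin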
# S1P2 agonist: S1P2 receptor agonists, primary screen, cell-based; Sphingosine 1-phosphate receptor 2 (Homo sapiens), O95136; AID 729, 2007; activation, % at 4.5 µM; S1P2-expressing cell line, agonist reporter read-out; hit rate 0.46% among 97,000; in the data active = activation above about 16%;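 note: 0% = vehicle low control and 100% = maximal reference agonist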
# GALR2 agonist: GALR2 receptor agonists, primary screen, cell-based | GALR2-expressing cells, agonist activation read-out | activation, % (concentration not given with the values) | hit rate 0.48% among 140,000 | Galanin receptor type 2 (Homo sapiens), O43603; in the data active = activation above about 5%, passing the limit was not always enough;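 note: 0% = vehicle buffer wells and 100% = reference agonist at full effect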
# S1P2 blocker: human S1P2 receptor antagonists, primary screen, cell-based | cell-based S1P2 antagonist assay, inhibition at 5 uM | inhibition, % at 5 µM | hit rate 0.21% among 97,000 | AID 736, 2007; in the data active = inhibition above about 45%;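 note: CRE beta-lactamase reporter cells expressing human S1P2 stimulated with S1P; 0% = agonist at EC80 alone and 100% = agonist plus reference antagonist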
# GALR2 blk conf: GALR2 antagonists, retest of hits, confirmation, cell-based. hit rate 60% among 480. shares compounds with GALR2 blocker. GALR2-expressing cells, antagonist mode, inhibition. inhibition, % at 4 µM. AID 866, 2007;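 note: cells stimulated with galanin at about its EC80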
# BLA inh counter: inhibitors of NFAT-driven beta-lactamase reporter, confirmation, counter-screen for GALR2 antagonist project, CHO NFAT-bla cells, FRET readout; shares compounds with GALR2 blocker; thapsigargin-stimulated; inhibition, % at 4.2 µM; hit rate 36% among 480; AID 867, 2007;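 active = inhibition above the mean inhibition across tested compounds plus 3 SD, cut at about 27% in these data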;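 note: 0% = 500 nM thapsigargin stimulated wells and 100% = unstimulated BSA only wells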
# The depositor's hits bear a star; x = no result given. Cut-off read from the data, not from the text of the source, unless noted: active = inhibition above about 27%; inactive = the rest.
SMILES,GALR2 blocker,MRP-1 activ,MRP reversal,S1P2 agonist,GALR2 agonist,S1P2 blocker,GALR2 blk conf,BLA inh counter
Cc1ccccc1-n1c(CSC(=N)N)nc2ccccc2c1=O,31*,-1,x,-5,-2,-6,10,11
Cc1ccc(C(=O)N/C(=C/c2cccs2)C(=O)NCc2ccco2)cc1,27*,-3,x,x,-1,x,6,-2
CCOC(=O)c1c(C)[nH]c(C)c1C(=O)COC(=O)[C@@H]1CCCN1S(=O)(=O)c1ccc(Cl)cc1,8,-1,17,-7,-2,-2,x,x
Nc1nonc1C(=O)NCCNCc1cc(Br)ccc1OCc1ccccc1F,32*,-2,-10,-3,-2,73*,33*,52*
CC(C)(C)c1ccc(OCCNC(=O)c2ncn[nH]2)cc1,31*,0,x,-3,-1,-3,5,8
O=C(c1ccccc1)c1ccc2nc(-c3ccc(NC(=O)c4ccccc4F)cc3)[nH]c2c1,39*,-4,x,-8,4,31,31*,10
Cc1nc2ccccc2c(=O)[nH]1,11,-1,-6,-5,-3,16,x,x
O=C1C=CC(=O)C(C2=C3C(=O)N(CCc4ccccc4)CC(=O)N3CCC2)=C1,39*,2,x,x,0,x,60*,81*
O=C(CN(C(=O)Cn1nnc(-c2cccs2)n1)c1ccc2c(c1)OCCO2)NC1CCCCC1,-1,-2,-10,-4,-1,11,x,x
CCOC(=O)COc1ccc(S(=O)(=O)NCc2ccncc2)cc1,33*,-1,-4,-4,-1,43,33*,1
CCc1cccc(C)c1NC(=O)c1cccc(N(C)C)c1,7,-3,x,-5,-4,12,x,x
Cc1ccc(NC(=O)N(Cc2cccs2)Cc2cc3cc4c(cc3[nH]c2=O)OCO4)cc1,-7,2,x,x,0,x,x,x
O=C(NCCCn1ccnc1)c1cc(-c2cccs2)on1,-1,-3,32,-8,-4,3,x,x
N#CC(C#N)=C1C=CC=CN1/C(=C\c1ccco1)C(=O)c1ccccc1,55*,-5,x,x,0,x,79*,83*
COc1ccc(CCNC(=O)CSc2nc(-c3ccco3)cc(C(F)(F)F)n2)cc1OC,-2,-4,x,-5,2,3,x,x
CC(NC(=O)Cn1ncc(Cl)c(Cl)c1=O)C12CC3CC(CC(C3)C1)C2 (stereo not drawn),57*,-5,x,x,-1,x,72*,74*
Cc1ccc(S(=O)(=O)NC(=O)c2cc(C)n(-c3ccccc3)c2C)cc1,6,-2,x,x,0,x,x,x
C=CCNC(=O)CN(c1ccc(F)cc1)S(=O)(=O)c1ccc(OC)cc1,5,-3,10,-10,-3,-14,x,x
COc1ccc(/C=C(/C(=O)c2cccs2)N2C=CC=CC2=C(C#N)C#N)cc1,38*,-4,x,x,3,x,66*,55*
COc1ccccc1N1CCN(Cc2nc3ccccc3c(=O)n2CC(C)=O)CC1,1,-1,0,x,-1,x,x,x
Cn1c(-c2c(N)n(CCc3ccccc3)c3nc4ccccc4nc23)nc2ccccc21,36*,-2,-15,-8,0,59*,45*,54*
COc1cc(C(=S)N(C)C)ccc1O,1,0,2,-6,-1,14,x,x
O=C(Nc1ccc([N+](=O)[O-])cc1)Nc1nc(-c2ccc(Cl)s2)cs1,32*,-5,x,x,1,x,38*,20
COc1ccccc1OCc1csc(NC(=O)c2ccco2)n1,10,1,-1,x,-2,x,x,x
CCSc1nnc(-c2ccc(S(=O)(=O)NCc3cccs3)cc2)o1,1,0,0,-2,-1,-9,x,x
CCN1C(=O)N/C(=C/c2cc(C)n(Cc3ccccc3)c2C)C1=O,-2,-1,x,x,-1,x,x,x
Cc1cnc(NC(=O)Cc2c[nH]c3ccccc23)s1,33*,-4,-18,-7,-3,10,25,5
